Assay results published in PubChem BioAssay AID1076 (NMMLSC, 2008).

Assay: cytotoxicity in LNCaP prostate cells – cell-based, cell event count, single point, cytotoxicity control for prostate differentiation activator project, confirmation (AID 1076);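 also: counts scatter-gated live cells after medium removal discards detached dead cells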
Details: LNCaP cell loss, flow cytometry event count, 4 d; event count; at 10 µM; stronger effect = lower value

SMILES | cell event count
COc1ccc(S(=O)(=O)Nc2ccc(F)c(Cl)c2)cc1OC | 144
O=C(COc1ccc(S(=O)(=O)N2CCCC2)cc1Cl)NC1CC1 | 328
Cc1noc(C)c1S(=O)(=O)N1CCC(C(=O)NCCN2CCC(C)CC2)CC1 | 188
Cc1nc(NCCNC(=O)c2ccco2)c2c(C)c(C)sc2n1 | 170
CC(C)CCNC(=O)C1CCN(c2nc3ccccc3o2)CC1 | 110
CCOC(=O)N1CCN(CC(=O)Nc2cc(C)nn2-c2nc3ccccc3s2)CC1 | 245
O=C(NCCCN1CCOCC1)c1cc2c(s1)CSC2 | 52.5
O=c1cc(-c2ccccc2)[nH]c2ccccc12 | 76
Cc1ccc(Cn2c(C(=O)NCCCN3CCOCC3)cc3sccc32)cc1 | 379
COc1ccc(-c2ccc(-c3noc(-c4ccccc4)n3)c(OC)n2)cc1 | 32
O=C(CCn1c(=O)oc2ccccc21)NCCCN1CCN(c2ccc(F)cc2)CC1 | 127
O=C(NCC1CCCO1)C1CC(c2ccc(Cl)c(Cl)c2)=NO1 (stereo not drawn) | 79
CCOC(=O)N1CCC(=C2c3ccc(Cl)cc3CCc3cccnc32)CC1 | 192
CCCN(CCC)CCNC(=O)C1CCN(Cc2nc(-c3ccc(Cl)cc3)oc2C)CC1 | 120
N=c1n(CCN2CCCCC2)c2ccccc2n1CC(O)COc1ccccc1 (stereo not drawn) | 178
Cn1c(=O)cc(OCC(=O)NCCCN2CCN(c3ccccc3F)CC2)c2ccccc21 | 401
Cc1cccc(-c2nc(CN3CCCC(C(=O)NC4CCCCC4)C3)c(C)o2)c1 (stereo not drawn) | 170
Cc1ccccc1-c1nc(CN2CCC(C(=O)NCc3ccco3)CC2)c(C)o1 | 296
Cc1oc(-c2ccccc2F)nc1CN1CCC(C(=O)NCc2ccco2)CC1 | 278

SMILES | cell event count
COc1ccc(-c2ccc(-c3nnn(CC(C)=O)n3)cc2)cc1 | 116
CCN1CCN(c2cc(C)c3cc(NC(=O)c4ccc(Br)o4)ccc3n2)CC1 | 233
CCN1CCN(CCNC(=O)C2CCCN(Cc3nc(-c4cccc(Cl)c4)oc3C)C2)CC1 (stereo not drawn) | 141
Cc1cc(=O)c2ccccc2[nH]1 | 91
COc1ccc(Cl)cc1N1CCN(CCNC(=O)Nc2ccccc2C)CC1 | 506
Cc1oc(-c2ccccc2F)nc1CN1CCC(C(=O)NC2CC2)CC1 | 496
Oc1ccccc1CNc1nc2ccccc2n1CCN1CCCCC1 | 176
Cn1nc(-c2ccc(Cl)cc2)c2cc(C(=O)NCCCN3CCOCC3)sc21 | 184
O=C(Cn1ccc2ccccc2c1=O)NCCC(=O)N1CCN(c2cccc(C(F)(F)F)c2)CC1 | 258
COC(=O)C1=C(C)N=c2s/c(=C/c3cccs3)c(=O)n2C1c1cccs1 (stereo not drawn) | 320
O=c1cc(N2CCc3ccccc3C2)[nH]c(=O)n1C1CCCCC1 | 76.5
Cc1ccc(S(=O)(=O)NCCCCC(NC(=O)OC(C)(C)C)C(=O)O)cc1 (stereo not drawn) (tested in a mixture with another compound) | 138
Cc1ccc(CNc2nc3ccccc3n3nnnc23)cc1 | 196
O=C(NCCc1c[nH]c2ccccc12)C(F)(F)C(F)F | 118
O=C(NCCCN1CCN(c2ccccc2F)CC1)C1CCN(S(=O)(=O)N2CCOCC2)CC1 | 108
CCOC(=O)c1[nH]c(C)c(C(=O)N2CCc3ccccc32)c1C | 67
CN(C)c1ccc(-c2nn3c(-c4ccc(Cl)cc4Cl)nnc3s2)cc1 | 65.5
COc1ccc(-c2cc3c(=O)n(CC(=O)NC4CCN(Cc5ccccc5)CC4)ncn3n2)cc1 | 257
Cc1oc(-c2ccccc2F)nc1CN1CCC(C(=O)NCCC2=CCCCC2)CC1 | 402
